Records with an inconclusive call do not appear. Active and inactive are the calls of the source. Calls follow the shape of the dose curve; as a rule, active = well fitted inhibition curve with a large enough effect; inconclusive = small, poorly fitted or top-dose-only effect; inactive = flat fitted curve, though single readings scatter.
Potency is read from the fitted curve at half-maximal effect.

Sequence of Ferritin light chain (Equus caballus) (P02791 2-175 limits assumed): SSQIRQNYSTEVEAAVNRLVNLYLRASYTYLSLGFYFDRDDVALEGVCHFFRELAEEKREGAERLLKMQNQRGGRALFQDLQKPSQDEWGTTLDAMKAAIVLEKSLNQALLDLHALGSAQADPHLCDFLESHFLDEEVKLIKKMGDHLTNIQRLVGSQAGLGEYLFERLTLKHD

This assay addresses Ferritin light chain (Equus caballus) (UniProt P02791). The assay can be described thus: Confirmation Assay for Identification of Novel General Anesthetics. Also: nearly all actives have a fitted effect of over 40% in size. The conditions noted are these: apoferritin 1-aminoanthracene fluorescence displacement. The procedure, abridged:
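Horse apoferritin (10 uM) pre-loaded with 1-AMA (50% saturated, PBS) exposed to compounds 10 min at room temperature; loss of 1-AMA fluorescence (380/535 nm) scaled between free and bound ligand, curves fitted with Hill equation.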
`O=C(NC1=NCCS1)C12CC3CC(CC(C3)C1)C2`: the Potency was 15.8 µM (active).
With `Oc1ccc(Cc2ncc(C(F)(F)F)cc2Cl)cc1`, the Potency was 15.8 µM (active).
Regarding `Cc1ccccc1Cn1nnc2sc3c(c2c1=O)CCCC3`, the Potency is 15.8 µM (active).
`O=C1c2ccsc2SCCN1Cc1ccc(Cl)cc1Cl`: the Potency is 15.8 µM (active).
As to `Cn1cc([N+](=O)[O-])c(C(=O)Nc2ccc(C3CCCCC3)cc2)n1`, the Potency was 14.1 µM (active).
For `CN(CC(=O)Nc1ccccc1Cl)C1CCCCC1` the value was 15.8 µM (active).
`O=C(Cn1nc(-c2ccc(Cl)cc2)ccc1=O)NCC1CCCO1` (stereo not drawn): the Potency was 14.1 µM (active).
Regarding `Cc1ccc(C2=NN(CC(=O)NCc3cccs3)C(=O)CC2)cc1`, the Potency is 7.08 µM (active).
With `Cc1nnc(SCc2ccc(F)cc2Cl)s1`, the Potency was 22.4 µM (active).
With `Cc1c(Br)cc(C(=O)N2CCCCCC2)c(C)c1C`, the Potency was 17.8 µM (active).
Turning to `O=C(CC12CC3CC(CC(C3)C1)C2)Nc1nncs1`, the Potency was 10 µM (active).
As for `Cc1ccc(S(=O)(=O)NCCC2=CCCCC2)cc1C(N)=O`, the Potency is 7.08 µM (active).
Consider `Fc1ccccc1CSc1nncn1NC/C=C/c1ccccc1`, for which the Potency is 31.6 µM (active).
Consider `Cc1ccc(NC(=O)Cn2nc(-c3ccco3)ccc2=O)cc1Cl`, for which the Potency is 28.2 µM (active).
Take `CSC(=O)NC12CC3CC(CC(C)(C3)C1)C2`: the Potency was 5.62 µM (active).
As for `COc1ccccc1CC(=O)N1CCCc2ccccc21`, the Potency is 31.6 µM (active).
Take `CC1CCCC(C)N1C(=O)CSc1nnnn1Cc1ccccc1` (stereo not drawn): the Potency was 8.91 µM (active).
For the compound `CCc1ccc(CNC(=O)Cn2nc(-c3ccccc3)ccc2=O)cc1`, the Potency was 10 µM (active).
As to `Nc1ccc(CSc2ccc(Cl)cc2)cc1`, the Potency was 15.8 µM (active).
In the case of `Nc1nc(-c2cc(Cl)cc(Cl)c2OC(F)F)cs1`, the Potency was 8.91 µM (active).
Consider `C/C(=N\O)C(C)(C)Nc1ccc(Br)cc1`, for which the Potency is 8.91 µM (active).
With `COc1ccccc1-c1cn(C(C)(C)C)nc1C`, the Potency was 14.1 µM (active).
For `O=C(COC(=O)CC1CC2CCC1C2)NC(=O)NC1CCCC1` (stereo not drawn) the value was 15.8 µM (active); for `Cc1cccc(Nc2nc(Cl)ncc2F)c1C`, 28.2 µM (active); for `COc1ccccc1C1SCCN1S(C)(=O)=O` (stereo not drawn), 20 µM (active).
Take `c1cc2cn[nH]c2cc1NC1CCCCCC1`: the Potency is 15.8 µM (active).
With `Cc1ccccc1CSc1nsc(N)n1` the figure was 17.8 µM (active); with `O=C(CCC1CCCCC1)Nc1nccs1`, 39.8 µM (active).
Turning to `Nc1ccc2nc(SCc3cccc(F)c3)sc2c1`, the Potency is 28.2 µM (active).
For `Cc1cccc(N(C(=O)Nc2ccccc2)C2=NCC(C)S2)c1` (stereo not drawn) the value was 25.1 µM (active); for `O=C(NCc1ccccc1)Nc1cccn(Cc2ccccc2)c1=O`, 8.91 µM (active).
Regarding `COC1CCCCC1Nc1cc(C)cc(C)c1` (stereo not drawn), the Potency was 31.6 µM (active).
In the case of `O=C(CSc1ccccn1)N1CCc2ccccc21`, the Potency was 8.91 µM (active).
For the compound `O=C1c2ccsc2SCCN1Cc1cccc(Cl)c1`, the Potency was 15.8 µM (active).
Consider `O=C(NC1CCCCC1)C(=S)NCc1ccccc1`, for which the Potency was 15.8 µM (active).
As to `Nc1cc(Cl)ccc1Oc1ccc2ccccc2c1`, the Potency is 15.8 µM (active).
With `Cc1cc(C)n(Cc2ccccc2Cl)n1` the figure was 12.6 µM (active).
On to `O=c1c2c3c(sc2ncn1-n1cccc1)CCCCC3`, for which the Potency is 10 µM (active).

The values above are taken from PubChem BioAssay AID489008 (National Center for Advancing Translational Sciences (NCATS), 2010).
